Eight compounds from PubChem BioAssay (NCI) can be followed below.

The panel holds about 83,000 compounds, 20% with a hit somewhere; the sample as a whole holds those more often.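 Results are percent growth after 48 hours of single-concentration exposure. 100 means growth as in untreated cells, lower positive values show inhibition; negative values down to -100 show cell death.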 A number with no mark means an inactive call. Activity calls are given as the source filed them. Rule for the calls: active = growth percent below 10; inactive = the rest.

Some test systems named below: NCI-H23 lung; NCI-H226 lung; NCI-H322M lung; HOP-62 NSCLC; NCI-H460 lung; HOP-92 NSCLC; NCI-H522 lung; A549/ATCC NSCLC; 786-0 renal; COLO 205 colon; DU-145 prostate; MALME-3M melanoma; MDA-MB-231 breast; RXF 393 renal; SF-268 CNS; SF-295 CNS; SF-539 CNS; UACC-257 melanoma; M14 melanoma; K-562 leukemia.
Holding throughout (test): NCI-60 one-dose screen, 48 h (100 = growth as untreated, 0 = no growth, -100 = all killed)
What all share (settings): 10 µM unless noted

`c1coc(CSc2ncnc3nc[nH]c23)c1`: the growth with NCI-H23 lung is 103%; in the experiment with NCI-H226 lung, 101%; in the experiment with NCI-H322M lung, 125%; in the experiment on HOP-62 NSCLC, 99.7%; with NCI-H460 lung, 111%; with HOP-92 NSCLC, 57.8%. The growth with NCI-H522 lung is 80%; in the experiment with A549/ATCC NSCLC, 101%; with 786-0 renal it was 97%; with COLO 205 colon it was 113%; with DU-145 prostate, 108%; in the experiment on MALME-3M melanoma it was 125%. The growth with MDA-MB-231 breast is 115%; in the experiment with RXF 393 renal, 91.1%; with SF-268 CNS, 101%; in the experiment with SF-295 CNS, 142%; in the experiment on SF-539 CNS, 91.6%; in the experiment on UACC-257 melanoma, 97.3%. In addition, the growth in the experiment with M14 melanoma was 101%.
`O=C(COc1ccc(Cl)cc1)N1CCN(Cc2ccc3c(c2)OCO3)CC1`: the growth in the experiment with NCI-H23 lung is 89.8%; in the experiment on NCI-H226 lung it was 101%; in the experiment with NCI-H322M lung it was 105%; in the experiment with HOP-62 NSCLC, 101%; with NCI-H460 lung, 107%; in the experiment on HOP-92 NSCLC, 81.1%. Further, the growth was 93.8% with NCI-H522 lung; 96.3% with A549/ATCC NSCLC; 101% in the experiment with 786-0 renal; 113% with DU-145 prostate; 84.8% in the experiment with K-562 leukemia; 98.4% in the experiment on MALME-3M melanoma. Also, the growth is 87.2% in the experiment on MDA-MB-231 breast; 109% with RXF 393 renal; 95.9% with SF-268 CNS; 95.4% in the experiment on SF-295 CNS; 104% in the experiment with SF-539 CNS; 103% with UACC-257 melanoma. The growth with M14 melanoma is 111%.
`COc1ccc(C(=O)NC(=O)Nc2ccc3c(c2)NC(=O)/C3=C\c2[nH]c(C)c(CCC(=O)O)c2C)c(F)c1`: the growth in the experiment with NCI-H23 lung was 40.4%; in the experiment on NCI-H226 lung it was 45%; with NCI-H322M lung it was 50.7%; in the experiment on HOP-62 NSCLC it was 19.8%; with NCI-H460 lung, 17.1%; with HOP-92 NSCLC it was 83.5%. The growth is 26.8% in the experiment with NCI-H522 lung; 7.84% (active) in the experiment with A549/ATCC NSCLC; 31.2% with 786-0 renal; 42.7% in the experiment with DU-145 prostate; 23.9% in the experiment on K-562 leukemia; 40.6% with MALME-3M melanoma. Besides, the growth is 71.5% in the experiment with MDA-MB-231 breast; 21.1% in the experiment with RXF 393 renal; 35% in the experiment on SF-268 CNS; 42.7% in the experiment on SF-295 CNS; -5.86% (active) in the experiment with SF-539 CNS; 14.1% in the experiment on UACC-257 melanoma. Further, the growth with M14 melanoma was 33.2%.
With `CC(C)(C)OC(=O)N1CC(Cn2cc(C(F)(F)F)c3c(Cl)ncnc32)C1`, the growth was -68.9% (active) in the experiment on NCI-H23 lung; 63.8% in the experiment on NCI-H226 lung; -90.2% (active) in the experiment with NCI-H322M lung; -83.7% (active) with HOP-62 NSCLC; -59% (active) with NCI-H460 lung; -64.5% (active) in the experiment with HOP-92 NSCLC. Moreover, the growth is 39.9% with NCI-H522 lung; 5.78% (active) with A549/ATCC NSCLC; 107% in the experiment on 786-0 renal; 63.8% with COLO 205 colon; -100% (active) in the experiment with DU-145 prostate; 80.6% with MALME-3M melanoma. The growth in the experiment on MDA-MB-231 breast was 0.765% (active); in the experiment with RXF 393 renal, -63.7% (active); with SF-268 CNS, -86.9% (active); in the experiment with SF-295 CNS it was 30.4%; in the experiment on SF-539 CNS it was 79.9%; with UACC-257 melanoma it was -37.9% (active). For the same compound, the growth in the experiment on M14 melanoma is -87.4% (active).
Take `CN(CCNCc1ccccn1)CCNCc1ccccn1`: the growth with NCI-H23 lung was 18.2%; in the experiment on NCI-H226 lung, -63.6% (active); in the experiment on NCI-H322M lung it was 9.06% (active); in the experiment with HOP-62 NSCLC, 4.07% (active); in the experiment with NCI-H460 lung it was -7.2% (active); in the experiment with HOP-92 NSCLC it was -7.3% (active). Also, the growth is 18.9% in the experiment with NCI-H522 lung; 0.123% (active) with A549/ATCC NSCLC; -3.78% (active) with 786-0 renal; 11.3% in the experiment with DU-145 prostate; 2.92% (active) in the experiment with K-562 leukemia; -21.8% (active) in the experiment on MALME-3M melanoma. The growth was 1.53% (active) in the experiment on MDA-MB-231 breast; -24.3% (active) in the experiment with RXF 393 renal; 20.3% with SF-268 CNS; -6% (active) in the experiment with SF-295 CNS; 3.15% (active) in the experiment with SF-539 CNS; -35.8% (active) in the experiment with UACC-257 melanoma. Also, the growth in the experiment on M14 melanoma is -18.3% (active).
On to `CC(C)Cn1cnc2c3ccccc3nc(NCn3nc(-c4cc(Cl)cc(Cl)c4Cl)oc3=S)c21`, for which the growth in the experiment with NCI-H23 lung was 80.4%; with NCI-H226 lung, 99%; in the experiment on NCI-H322M lung it was 91.6%; in the experiment on HOP-62 NSCLC, 66.4%; with NCI-H460 lung it was 110%; with HOP-92 NSCLC it was 50.7%. In addition, the growth in the experiment on NCI-H522 lung was 74%; in the experiment with A549/ATCC NSCLC, 99.9%; in the experiment with 786-0 renal, 75.5%; with DU-145 prostate, 115%; with K-562 leukemia, 59.6%; in the experiment on MALME-3M melanoma it was 116%. In addition, the growth in the experiment on MDA-MB-231 breast is 82.9%; in the experiment on RXF 393 renal, 95%; in the experiment on SF-268 CNS it was 110%; in the experiment with SF-295 CNS, 100%; with SF-539 CNS, 94.7%; in the experiment on UACC-257 melanoma it was 99.4%. For the same compound, the growth in the experiment with M14 melanoma is 79.9%.
Consider `Cc1cn(C2CC(N=[N+]=[N-])C(COP(=O)(O)OP(=O)(O)OP(=O)(O)O)O2)c(=O)[nH]c1=O` (configuration not stated), for which the growth is 94.7% with NCI-H23 lung; 115% in the experiment on NCI-H226 lung; 102% in the experiment on NCI-H322M lung; 94.1% with HOP-62 NSCLC; 82.4% with NCI-H460 lung; 50.9% with HOP-92 NSCLC. Further, the growth in the experiment with NCI-H522 lung is 92.9%; in the experiment with A549/ATCC NSCLC, 146%; in the experiment on 786-0 renal it was 95.2%; in the experiment on DU-145 prostate it was 114%; with K-562 leukemia, 83.5%; in the experiment on MALME-3M melanoma, 87.9%. In addition, the growth was 118% in the experiment on MDA-MB-231 breast; 127% with RXF 393 renal; 103% in the experiment with SF-268 CNS; 80.7% in the experiment with SF-295 CNS; 114% in the experiment on SF-539 CNS; 108% with UACC-257 melanoma. The growth with M14 melanoma was 57.7%.
On to `CC(=O)c1cc2c(N)c(C(=O)Nc3cccc(Cl)c3)sc2nc1C`, for which the growth in the experiment with NCI-H23 lung is 91%; in the experiment on NCI-H226 lung, 87.3%; in the experiment with NCI-H322M lung it was 77.7%; in the experiment on HOP-62 NSCLC, 90.4%; in the experiment on NCI-H460 lung, 45.7%; in the experiment with HOP-92 NSCLC it was 58.3%. Besides, the growth with NCI-H522 lung is 72.9%; in the experiment with A549/ATCC NSCLC, 39.3%; in the experiment on 786-0 renal it was 89.1%; with COLO 205 colon it was 40.7%; with DU-145 prostate, 87.3%; with MALME-3M melanoma, 102%. In addition, the growth with MDA-MB-231 breast is 87.5%; in the experiment on RXF 393 renal it was 79.7%; with SF-268 CNS it was 93.2%; in the experiment on SF-295 CNS, 84.3%; in the experiment on SF-539 CNS it was 85.3%; in the experiment on UACC-257 melanoma it was 82.5%. In addition, the growth with M14 melanoma is 67.1%.
